Assay results reported in ChEMBL document CHEMBL2218924, “A broad activity screen in support of a chemogenomic map for kinase signalling research and drug discovery” (Biochem J, 2013).

target: T1, Serine/threonine-protein kinase Sgk3 (Homo sapiens) (UniProt Q96BR1); settings: at 10 µM
T1 sequence (whole entry): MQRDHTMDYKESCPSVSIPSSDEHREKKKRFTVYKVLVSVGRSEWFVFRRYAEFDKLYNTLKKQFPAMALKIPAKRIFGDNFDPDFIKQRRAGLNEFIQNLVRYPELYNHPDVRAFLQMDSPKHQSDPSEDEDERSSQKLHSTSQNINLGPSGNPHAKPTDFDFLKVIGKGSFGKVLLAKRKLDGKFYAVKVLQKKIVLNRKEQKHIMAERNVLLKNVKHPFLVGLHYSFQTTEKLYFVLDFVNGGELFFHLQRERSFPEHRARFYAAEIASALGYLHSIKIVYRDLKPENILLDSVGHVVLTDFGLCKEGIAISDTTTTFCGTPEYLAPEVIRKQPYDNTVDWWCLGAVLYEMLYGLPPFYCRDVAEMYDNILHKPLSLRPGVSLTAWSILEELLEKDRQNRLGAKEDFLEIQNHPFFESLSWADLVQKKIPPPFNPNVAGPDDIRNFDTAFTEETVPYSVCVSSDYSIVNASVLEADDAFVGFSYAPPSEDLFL

Structure (SMILES)	residual activity [%]
Cc1cc2ncc(-c3ccccc3)nc2cc1C	90
Cc1nc2cc3nc(-c4cccs4)cnc3cc2n1C	98
CO[C@H]1[C@@H](OC)C[C@H](C)[C@@H](OC)C2=CC(=O)C=C(NC(=O)/C(C)=C/C=C/[C@H](OC)[C@@H](OC(N)=O)/C(C)=C/[C@@H]1C)C2=O	93
CN(C)CCCn1cc(C2=C(c3c[nH]c4ccccc34)C(=O)NC2=O)c2ccccc21	65
Oc1ccc(-c2nc(-c3ccc(F)cc3)c(-c3ccncc3)[nH]2)cc1	73
O=C1NC(=O)/C(=C\c2ccc3nccnc3c2)S1	93
Oc1ccc(Nc2nc(-c3ccc(Cl)cc3)cs2)cc1	134

target: Serine/threonine-protein kinase SIK1 (Homo sapiens) (UniProt P57059); settings: at 1 µM
Sequence (P57059 whole entry): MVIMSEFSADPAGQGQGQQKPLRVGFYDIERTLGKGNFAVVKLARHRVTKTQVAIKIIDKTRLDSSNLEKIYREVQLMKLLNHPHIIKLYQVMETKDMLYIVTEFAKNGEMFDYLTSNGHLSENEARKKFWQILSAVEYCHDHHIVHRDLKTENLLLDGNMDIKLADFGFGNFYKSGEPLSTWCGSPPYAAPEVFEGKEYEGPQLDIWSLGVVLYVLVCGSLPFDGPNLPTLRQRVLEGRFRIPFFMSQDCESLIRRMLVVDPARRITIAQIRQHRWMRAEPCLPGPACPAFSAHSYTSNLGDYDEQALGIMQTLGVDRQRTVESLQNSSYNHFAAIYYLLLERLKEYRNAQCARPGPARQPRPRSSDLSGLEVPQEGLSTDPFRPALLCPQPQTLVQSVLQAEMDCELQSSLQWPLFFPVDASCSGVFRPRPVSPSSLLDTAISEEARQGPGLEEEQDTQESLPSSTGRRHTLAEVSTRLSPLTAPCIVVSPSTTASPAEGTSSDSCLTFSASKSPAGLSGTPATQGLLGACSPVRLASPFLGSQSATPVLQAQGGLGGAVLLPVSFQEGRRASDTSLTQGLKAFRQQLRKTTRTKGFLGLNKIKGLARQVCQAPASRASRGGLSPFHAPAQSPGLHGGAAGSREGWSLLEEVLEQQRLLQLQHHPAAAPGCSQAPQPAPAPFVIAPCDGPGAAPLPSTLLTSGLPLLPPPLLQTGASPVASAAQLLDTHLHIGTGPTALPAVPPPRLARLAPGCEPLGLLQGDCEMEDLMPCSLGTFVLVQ

Structure (SMILES)	residual activity [%]
Nc1cccc(-c2cc3c(Oc4cccc(O)c4)ncnc3[nH]2)c1	8
Cc1cccc(-c2[nH]c(C(C)(C)C)nc2-c2ccc3c(c2)OCO3)n1	90
COc1cc2ncnc(Nc3ccc(NC(=O)c4ccccc4)cc3)c2cc1OC	100
Cn1nc2c3c(cccc31)C(=O)c1ccccc1-2	132
N#Cc1cnc2cnc(NCc3cccnc3)cc2c1Nc1ccc(F)c(Cl)c1	101
c1ccc2c(-c3ccncc3)c[nH]c2c1	79
O=C(Nc1cccc(Nc2nccc(Nc3cccc(C(F)(F)F)c3)n2)c1)C1CC1	58
CC(C)n1cnc2c(NCc3ccccc3)nc(NCCCO)nc21	116
COc1cc2ncnc(Nc3ccc(Oc4ccccc4)cc3)c2cc1OC	66
O=C(O)c1ccc2c3c1cccc3c(=O)n1c3ccccc3nc21	106
Cn1cnc2cc3c(Nc4cccc(Br)c4)ncnc3cc21	69
O=C1Nc2ccc(Br)cc2/C1=C\c1cc2c([nH]1)CCCC2	97
c1ccc(-c2n[nH]cc2-c2ccnc3ccccc23)nc1	99
CC(=O)c1ccc(N2CCOCC2)cc1O	90
Cc1cncc2cccc(S(=O)(=O)N3CCCN(C(=O)CN)C[C@H]3C)c12	84
Cc1ccc(S(=O)(=O)/C=C/C#N)cc1	81

Structure (SMILES)	residual activity [%]
O=C1NC(=O)c2cc(Nc3ccc(F)cc3)c(Nc3ccc(F)cc3)cc21	98
CCN(CC)C(=O)c1ccc(Nc2nc(OCC3CCCCC3)c3nc[nH]c3n2)cc1	37
Cn1cc(/C=C2\C(=O)Nc3ccc(S(N)(=O)=O)cc32)c2ccccc21	24
O=C1Nc2ccccc2/C1=C1/Nc2ccccc2/C1=N\OCCC(O)CO (centres undefined)	46
c1ccc(-c2n[nH]c3c2oc2ccccc23)cc1	82
NC(=O)c1ccc2[nH]c(-c3ccc(Oc4ccc(Cl)cc4)cc3)nc2c1	108
N#CC(C#N)=C(N)/C(C#N)=C/c1ccc(O)cc1	90
Cc1cc(Nc2nc(-c3ccccc3)nc3ccccc23)n[nH]1	60
Cc1cc2ncc(-c3ccccc3)nc2cc1C	80
Cc1nc2cc3nc(-c4cccs4)cnc3cc2n1C	100
CO[C@H]1[C@@H](OC)C[C@H](C)[C@@H](OC)C2=CC(=O)C=C(NC(=O)/C(C)=C/C=C/[C@H](OC)[C@@H](OC(N)=O)/C(C)=C/[C@@H]1C)C2=O	82
CN(C)CCCn1cc(C2=C(c3c[nH]c4ccccc34)C(=O)NC2=O)c2ccccc21	71
Oc1ccc(-c2nc(-c3ccc(F)cc3)c(-c3ccncc3)[nH]2)cc1	135
COc1cc2ncnc(N3CCN(C(=O)Nc4ccc(Oc5ccccc5)cc4)CC3)c2cc1OC	87
O=C1NC(=O)/C(=C\c2ccc3nccnc3c2)S1	74
Oc1ccc(Nc2nc(-c3ccc(Cl)cc3)cs2)cc1	101
